Reference: PubChem BioAssay (NCATS)
Inconclusive results are not listed. The source made the active and inactive calls. Calls come from the whole dose curve; as a rule, active = well fitted curve in the direction sought with a large enough effect; inconclusive = small, poorly fitted or top-dose-only effect, or another doubt; inactive = no such curve, though single readings can be large; an effect the other way counts as inactive or inconclusive.

Experiments:
HaCat [1] = experiment: Cytotoxic Profiling of Annotated Libraries Using Quantitative High-Throughput Screening (AID 1296008); details: Five cell lines viability, CellTiter-Glo ATP luminescence, 48-72 h; max response: active compounds read low; note: nearly all actives have a fitted effect of over 60% in size
Outline: (§1)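 Compounds were pin-transferred onto cells and incubated 48 or 72 hr at 37 degree Celsius, 95% humidity. CellTiter-Glo was added, plates sat 10 min at room temperature, then ATP-coupled luminescence was imaged as the viability read-out.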

MCC-26 = experiment: qHTS assay to identify novel small-molecules to repurpose for Merkel cell carcinoma treatment (AID 1296009); details: MCC and control cell lines, CellTiter-Glo viability, 72 h; series mostly up to 46 µM; note: nearly all actives have a fitted effect of over 60% in size
Outline: (§2)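 Luminescence from CellTiter-Glo, read 10 min after addition at room temperature, reported viability following a 72 hr, 37 degree celsius treatment with NPC or MIPE compounds in titration; values normalized to plate controls.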

C33A = experiment: Primary qHTS to identify gynecologic anti-cancer compounds using libraries of approved drugs and bioactive compounds (AID 1345084); details: Gynecologic cancer cell panel viability, ATPlite luminescence, 48 h; series mostly up to 57.5 µM; note: nearly all actives have a fitted effect of over 55% in size
Outline: (§3)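 Cell viability after 48 h drug treatment, ATPlite luminescence readout; five doses.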

CASKI = experiment: as above; details: Gynecologic cancer cell panel viability, ATPlite luminescence, 48 h; series mostly up to 57.5 µM
Outline: as §3

HeLa = experiment: as above; details: Gynecologic cancer cell panel viability, ATPlite luminescence, 48 h; series mostly up to 57.5 µM
Outline: as §3

HACAT [2] = experiment: qHTS assay to identify novel small-molecules to repurpose for Merkel cell carcinoma treatment (AID 1296009); details: MCC and control cell lines, CellTiter-Glo viability, 72 h; at 44.8 µM (top of the series) unless noted; note: nearly all actives have a fitted effect of over 60% in size
Outline: as §2

MCC-13 = experiment: as above; details: MCC and control cell lines, CellTiter-Glo viability, 72 h; series mostly up to 46 µM
Outline: as §2

MKL-2 = experiment: as above; details: MCC and control cell lines, CellTiter-Glo viability, 72 h; series mostly up to 46 µM
Outline: as §2

UISO = experiment: as above; details: MCC and control cell lines, CellTiter-Glo viability, 72 h; series mostly up to 46 µM
Outline: as §2

WaGa = experiment: as above; details: MCC and control cell lines, CellTiter-Glo viability, 72 h; series mostly up to 46 µM
Outline: as §2

CAOV3 = experiment: Primary qHTS to identify gynecologic anti-cancer compounds using libraries of approved drugs and bioactive compounds (AID 1345084); details: Gynecologic cancer cell panel viability, ATPlite luminescence, 48 h; series mostly up to 57.5 µM; note: nearly all actives have a fitted effect of over 55% in size
Outline: as §3

Es-2 = experiment: as above; details: Gynecologic cancer cell panel viability, ATPlite luminescence, 48 h; series mostly up to 57.5 µM
Outline: as §3

Hek293T [3] = experiment: as above; details: Gynecologic cancer cell panel viability, ATPlite luminescence, 48 h, control line for the selectivity index; series mostly up to 57.5 µM
Outline: as §3

KB-3-1 = experiment: Cytotoxic Profiling of Annotated Libraries Using Quantitative High-Throughput Screening (AID 1296008); details: Five cell lines viability, CellTiter-Glo ATP luminescence, 48-72 h; max response: active compounds read low; note: nearly all actives have a fitted effect of over 60% in size
Outline: as §1

NIH3T3 [4] = experiment: as above; details: Five cell lines viability, CellTiter-Glo ATP luminescence, 48-72 h; max response: active compounds read low
Outline: as §1

HEK293 = experiment: as above; details: Five cell lines viability, CellTiter-Glo ATP luminescence, 48-72 h; max response: active compounds read low
Outline: as §1

HEK293T [5] = experiment: qHTS assay to identify novel small-molecules to repurpose for Merkel cell carcinoma treatment (AID 1296009); details: MCC and control cell lines, CellTiter-Glo viability, 72 h; at 44.8 µM (top of the series) unless noted; note: nearly all actives have a fitted effect of over 60% in size
Outline: as §2

MKL-1 = experiment: as above; details: MCC and control cell lines, CellTiter-Glo viability, 72 h; series mostly up to 46 µM
Outline: as §2

NIH3T3 [6] = experiment: as above; details: MCC and control cell lines, CellTiter-Glo viability, 72 h; at 44.8 µM (top of the series) unless noted
Outline: as §2
% is set by controls: 0 for no effect and ±100 for the full control effect; potency is the fitted concentration of half-maximal effect.

OCCN1CCN(CC/C=C2/c3ccccc3Sc3ccc(C(F)(F)F)cc32)CC1
inactive: max response (HaCat [1]) -11.5% | Potency (MCC-26) | Potency (C33A) | Potency (CASKI) | Potency (HeLa)

Cc1cccc(C)c1NC(=O)C(C)N (configuration not stated)
inactive: outcome (HACAT [2]) | Potency (MCC-13) | Potency (MCC-26) | Potency (MKL-2) | Potency (UISO) | Potency (WaGa) | Potency (C33A) | Potency (CAOV3) | Potency (CASKI) | Potency (Es-2) | Potency (HeLa) | Potency (Hek293T [3])

NC1=NCC2c3ccccc3Cc3ccccc3N12 (configuration not stated)
inactive: max response (HaCat [1]) -7.94% | max response (KB-3-1) -4.43% | max response (NIH3T3 [4]) -2.29% | Potency (MCC-13) | Potency (MCC-26) | Potency (MKL-2) | Potency (UISO) | Potency (WaGa) | Potency (C33A) | Potency (CAOV3) | Potency (CASKI) | Potency (Es-2) | Potency (HeLa) | Potency (Hek293T [3])

CC(C)(C)c1ccc(C(=O)CCCN2CCC(OC(c3ccccc3)c3ccccc3)CC2)cc1
active: Potency (HEK293) 8.41 µM | Potency (MKL-2) 7.5 µM | Potency (WaGa) 15 µM | Potency (CAOV3) 28.2 µM
inactive: Potency (C33A) | Potency (CASKI) | Potency (Es-2) | Potency (HeLa)

Fc1ccc(C(c2ccc(F)cc2)N2CCN(C/C=C/c3ccccc3)CC2)cc1
inactive: Potency (MCC-13) | Potency (MCC-26) | Potency (UISO) | Potency (Es-2) | Potency (HeLa) | Potency (Hek293T [3])

C[C@]12CCC(=O)C=C1CC[C@@H]1[C@@H]2C(=O)C[C@@]2(C)[C@H]1CC[C@]2(O)C(=O)CO
inactive: outcome (HEK293) | max response (NIH3T3 [4]) 1.17% | outcome (HEK293T [5]) | Potency (MCC-13) | Potency (MCC-26) | Potency (MKL-2) | Potency (UISO) | Potency (WaGa) | Potency (C33A) | Potency (CAOV3) | Potency (CASKI) | Potency (Es-2) | Potency (HeLa) | Potency (Hek293T [3])

CCN(CC)CCOCCOC(=O)C1(c2ccccc2)CCCC1
inactive: outcome (HACAT [2]) | Potency (MCC-13) | Potency (MCC-26) | Potency (MKL-1) | Potency (MKL-2) | Potency (UISO) | Potency (C33A) | Potency (CAOV3) | Potency (CASKI) | Potency (Es-2) | Potency (HeLa) | Potency (Hek293T [3])

CC(C)NCC(O)c1cc(O)cc(O)c1 (configuration not stated)
inactive: outcome (HACAT [2]) | Potency (MCC-13) | Potency (MCC-26) | Potency (UISO) | Potency (WaGa) | Potency (C33A) | Potency (CAOV3) | Potency (CASKI) | Potency (Es-2) | Potency (HeLa) | Potency (Hek293T [3])

CN(C)C(=O)Oc1ccc[n+](C)c1
inactive: outcome (HEK293T [5]) | Potency (MCC-13) | Potency (MCC-26) | Potency (MKL-1) | Potency (MKL-2) | outcome (NIH3T3 [6]) | Potency (UISO) | Potency (WaGa) | Potency (C33A) | Potency (CAOV3) | Potency (CASKI) | Potency (Es-2) | Potency (HeLa) | Potency (Hek293T [3])

COC(=O)C1=C(C)NC(C)=C(C(=O)OC(C)(C)CN(C)CCC(c2ccccc2)c2ccccc2)C1c1cccc([N+](=O)[O-])c1 (configuration not stated)
active: Potency (HEK293) 10.6 µM | Potency (MKL-1) 23.7 µM
inactive: Potency (MCC-26) | Potency (C33A) | Potency (CAOV3) | Potency (CASKI) | Potency (Es-2) | Potency (Hek293T [3])

CN(C(=O)CCCOc1ccc2[nH]c(=O)ccc2c1)C1CCCCC1
inactive: max response (NIH3T3 [4]) -24.3% | Potency (MCC-13) | Potency (MCC-26) | Potency (MKL-1) | Potency (MKL-2) | Potency (UISO) | Potency (WaGa) | Potency (C33A) | Potency (CAOV3) | Potency (CASKI) | Potency (Es-2) | Potency (HeLa) | Potency (Hek293T [3])

CC(C)COCC(CN(Cc1ccccc1)c1ccccc1)N1CCCC1 (configuration not stated)
active: Potency (HEK293) 18.8 µM | Potency (NIH3T3 [4]) 26.6 µM | Potency (CAOV3) 25.1 µM
inactive: max response (KB-3-1) -4.17% | Potency (CASKI) | Potency (Es-2) | Potency (HeLa)

CCCCNC(=O)NS(=O)(=O)c1ccc(C)cc1
inactive: outcome (HEK293T [5]) | Potency (MCC-13) | Potency (MCC-26) | Potency (MKL-1) | Potency (MKL-2) | Potency (UISO) | Potency (WaGa) | Potency (C33A) | Potency (CASKI) | Potency (Es-2) | Potency (HeLa) | Potency (Hek293T [3])

O=C1NCN(c2ccccc2)C12CCN(CCCC(c1ccc(F)cc1)c1ccc(F)cc1)CC2
active: Potency (HEK293) 10.6 µM | Potency (MKL-2) 23.7 µM | Potency (CAOV3) 31.6 µM | Potency (Es-2) 31.6 µM
